Rows were chosen to be rich in hits. Some 1.2% of all compounds tested hit in one or more screens of this group.
EPAC2 antag: qHTS for Antagonist of cAMP-regulated guanine nucleotide exchange factor 2 (EPAC2): primary screen. 360,000 compounds, 0.18% hits. EPAC2 GEF exchange of Rap1B-BODIPY-GDP, fluorescence. Potency, µM (top dose mostly 114 µM), usual class: inhibitors; further: nearly all actives have a fitted effect of over 45% in size
EPAC1 antagonist: qHTS for Antagonist of cAMP-regulated guanine nucleotide exchange factor 3 (EPAC1): primary screen. Rap guanine nucleotide exchange factor 3 (Homo sapiens), O95398. EPAC1 GEF assay, Rap1b-BODIPY-GDP exchange fluorescence. Potency, µM (highest dose often 115 µM), usual class: inhibitors. 360,000 compounds, 0.14% hits; further: nearly all actives have a fitted effect of over 50% in size
EPAC2 ag: qHTS for Agonist of cAMP-regulated guanine nucleotide exchange factor 4 (EPAC2): primary screen. Rap guanine nucleotide exchange factor 4 (Homo sapiens), Q8WZA2. Potency, µM (series often up to 154 µM), actives largely listed as activators. 360,000 compounds, 0.079% hits. EPAC2 activation, biochemical qHTS; response scale: 100% = 6.5 mM cAMP response. AID 720711, 2013; further: nearly all actives have a fitted effect of over 50% in size
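Readout is BODIPY fluorescence (480 nm excitation, 540 nm emission), which falls as labeled GDP is exchanged off Rap1B. EPAC2 at 100 nM acted on 250 nM RAP1B-BODIPY-GDP with 50 uM GDP present.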
VDR inhibitor: Inhibitors of the vitamin D receptor (VDR): qHTS | Vitamin D3 receptor (Homo sapiens), P11473 | Potency, µM, hits mostly inhibitors | 400,000 compounds, 0.93% hits | VDR-SRC2-3 peptide fluorescence polarization, 2 h
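Two reagent solutions held at 4 deg C in the dark were dispensed, compounds pinned at 23 nl, and the mixture incubated 2 h at room temperature. Read-out: fluorescence polarization of VDR–SRC2-3 peptide binding.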
USP1-UAF1 inh: Inhibitors of USP1/UAF1: Primary Screen; Ubiquitin carboxyl-terminal hydrolase 1 (Homo sapiens), O94782; recombinant USP1/UAF1, Ub-Rhodamine cleavage fluorescence; Potency, µM (titrated, usually from 57.1 µM), hits mostly inhibitors; 390,000 compounds, 0.23% hits; further: nearly all actives have a fitted effect of over 60% in size
Target sequence (O94782 whole entry, looked up): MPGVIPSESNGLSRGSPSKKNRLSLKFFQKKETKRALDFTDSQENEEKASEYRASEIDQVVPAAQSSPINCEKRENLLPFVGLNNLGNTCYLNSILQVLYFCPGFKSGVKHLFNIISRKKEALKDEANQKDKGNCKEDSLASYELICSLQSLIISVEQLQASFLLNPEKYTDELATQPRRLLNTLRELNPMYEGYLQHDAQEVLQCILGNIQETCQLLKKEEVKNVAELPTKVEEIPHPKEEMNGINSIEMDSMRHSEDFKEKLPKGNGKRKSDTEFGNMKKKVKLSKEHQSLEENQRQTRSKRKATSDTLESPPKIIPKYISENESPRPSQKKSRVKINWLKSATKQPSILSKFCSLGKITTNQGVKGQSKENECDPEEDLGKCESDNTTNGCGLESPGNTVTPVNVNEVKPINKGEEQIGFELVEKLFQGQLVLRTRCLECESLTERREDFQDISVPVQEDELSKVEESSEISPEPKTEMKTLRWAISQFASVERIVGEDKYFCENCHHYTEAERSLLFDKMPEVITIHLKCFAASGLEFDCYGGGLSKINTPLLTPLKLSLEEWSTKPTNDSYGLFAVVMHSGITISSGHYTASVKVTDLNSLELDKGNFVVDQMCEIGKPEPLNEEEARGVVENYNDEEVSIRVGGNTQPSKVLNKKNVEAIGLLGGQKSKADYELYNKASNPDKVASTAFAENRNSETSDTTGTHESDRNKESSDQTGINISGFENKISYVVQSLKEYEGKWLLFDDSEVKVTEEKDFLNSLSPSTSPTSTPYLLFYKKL
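High-throughput fluorogenic screen: 1nM USP1/UAF1 complex, Ub-Rho substrate 150nM final, 50mM HEPES pH 7.8 with 0.5mM EDTA, 0.1 mg/ml BSA, 1mM TCEP and 0.01% Tween-20.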
EPAC1 ag: qHTS for Agonist of cAMP-regulated guanine nucleotide exchange factor 3 (EPAC1): primary screen; EPAC1 agonist qHTS, biochemical assay; response scale: 100% = response to 6.5 mM cAMP; Potency, µM (top dose mostly 154 µM), usual class: activators; 360,000 compounds, 0.073% hits; AID 720707, 2013; further: nearly all actives have a fitted effect of over 60% in size
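Normalized to 6.5 mM cAMP, activity reflects EPAC1-catalysed release of BODIPY-GDP from Rap1B, followed kinetically over 30 min at 480 nm excitation, 540 nm emission. Reaction contained 100 nM EPAC1, 250 nM Rap1B-BODIPY-GDP, 50 uM GDP.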
A number is an active result; i = inactive; ? = inconclusive; nt = no result shown; ! = not confirmed by another sample. The call rests on the fitted dose curve; in most records, active means well fitted curve in the direction sought with a large enough effect; inconclusive means small, poorly fitted or top-dose-only effect, or another doubt; inactive means no such curve, though single readings can be large; an effect the other way counts as inactive or inconclusive.

SMILES	EPAC2 antag	EPAC1 antagonist	EPAC2 ag	VDR inhibitor	USP1-UAF1 inh	EPAC1 ag
CN(Cc1ccco1)c1nc(-c2ccccc2C(F)(F)F)nc2ccccc12	nt	nt	nt	35µM	nt	nt
CC1=NN(c2ccccc2)C(=O)/C1=C/c1cccc(C)c1	i	i	i	50µM	i	i
CCOC(=O)C(=Cc1cc(=O)c(OC)co1)C(=O)OCC	i	i	i	40µM	i	i
CCOC(=O)N1C(C)CN(/[N+]([O-])=N/Oc2ccc([N+](=O)[O-])cc2[N+](=O)[O-])CC1C (stereo unspecified)	nt	nt	nt	i	nt	nt
O=c1c2cc([N+](=O)[O-])cc([N+](=O)[O-])c2[nH]n1-c1ccccc1	45µM	?	i	i	i	i
COc1ccccc1CNC(=O)c1ccc(-c2nc(CN3CCc4ccccc43)c(C)o2)cc1	nt	nt	nt	i	i	nt
CN(C)c1ccc(C(=O)/C=C/c2ccccc2)cc1	i	i	i	i	i	i
C=Cc1ccc(Cn2nc(-c3ccccc3)ccc2=O)cc1	22µM	i	i	i	i	i
COc1ccc2c(Cl)c(C(=O)N/N=C3\CCCC(=O)C3)sc2c1	i	?	i	i	16µM	i
CNc1ccc(-c2nc3ccccc3s2)cc1	nt	nt	nt	11µM	nt	nt
CN(c1ccc(O)cc1)S(=O)(=O)c1ccc2ccccc2c1	i	?	i	i	i	i
COc1cc(C(c2c(C(=O)O)[nH]c3ccccc23)c2c(C(=O)O)[nH]c3ccccc23)ccc1OCc1ccccc1	i	40µM	i	i	?	i
O=[N+]([O-])c1ccc(C=NNc2ccc(S(=O)(=O)O)cc2)cc1	20µM	i	i	i	i	i
CC(=O)C1(O)Cc2c(O)c3c(c(O)c2C(OC2CC(N)C(O)C(C)O2)C1)C(=O)c1c(O)cccc1C3=O (stereo unspecified)	nt	nt	nt	i	nt	nt
CCOc1ccc(C2NC(=O)c3ccccc3O2)cc1OC (stereo unspecified)	i	i	i	i	i	i
Cc1ccc(C2NC(=O)c3c(sc4c3CCN(C)C4)N2)s1 (stereo unspecified)	i	i	i	?	?	i
COc1ccc(/C=C/C(=O)c2ccc(C)s2)cc1	nt	nt	nt	31.6µM	nt	nt
O=C(c1csnn1)N1CCC2(CCCN(c3ccccn3)C2)CC1	nt	nt	nt	i	nt	nt
COc1cccc(-c2nccc(N(C)Cc3ccco3)n2)c1	nt	nt	nt	35µM	nt	nt
O=C(Nc1cc(Cl)cc2c1[nH]c1cnccc12)c1cccnc1	nt	nt	nt	i	nt	nt
CC1=C(C(=O)OCc2ccc(C)cc2)C(c2ccccc2F)CC(=O)N1 (stereo unspecified)	nt	nt	nt	i	i	nt
Cc1oc2c(cc(NS(=O)(=O)c3ccc(F)cc3)c3ccccc32)c1C(=O)O	i	?	i	i	?	i
Cc1ccc(C(=O)NNC(=O)c2ccncc2)cc1C	i	i	i	i	i	i
CCOc1cc(/C=N/O)ccc1OCc1ccc([N+](=O)[O-])cc1	i	i	i	?	i	i
C/C=C(/C)C(=O)O[C@H]1C[C@@]2(C)O[C@H]2[C@@H](OC(C)=O)C2(C)CC[C@@](O)(C(C)C)C12 (stereo partly specified)	nt	nt	nt	i	nt	nt
SMILES	EPAC2 antag	EPAC1 antagonist	EPAC2 ag	VDR inhibitor	USP1-UAF1 inh	EPAC1 ag
C[C@@H]1C(=O)O[C@H]2C[C@@]34[C@H]5C[C@@H](C(C)(C)C)[C@]36[C@H](OC(=O)[C@H]6O)O[C@]4(C(=O)O5)[C@]21O	nt	nt	nt	i	nt	nt
O=c1c2ccccc2sn1-c1nccs1	i	i	i	4µM	i	i
COc1ccc(C(=O)CCN2CCN(c3ccccc3F)CC2)cc1	i	i	i	22µM	i	i
N#Cc1cc(Sc2ccccn2)c(Sc2ccccn2)cc1C#N	i	i	i	i	i	i
O=C(CSC1CC(=O)N(CCc2ccccc2)C1=O)Nc1cccc(Cl)c1 (stereo unspecified)	i	i	i	79µM	i	i
CCN(CC)c1ccc(/C=C/C(=O)c2ccc(Br)cc2)cc1	i	i	100µM	i	28µM	100µM
O=C(CCNc1ccccc1)c1cccc([N+](=O)[O-])c1	i	i	i	89µM	i	i
Cc1sc(N)nc1-c1cccc([N+](=O)[O-])c1	nt	nt	nt	i	nt	nt
Cc1cc(OC(=O)c2c(C)cc(OC(=O)c3c(C)cc(O)cc3O)cc2O)cc(O)c1C(=O)O	i	56.2µM	i	?	i	i
CN1[C@@H]2CC(OC(=O)[C@@H](CO)c3ccccc3)C[C@@H]1[C@H]1O[C@H]12 (stereo partly specified)	nt	nt	nt	i	nt	nt
c1ccc(Cc2nn3c(Cn4nnc5ccccc54)nnc3s2)cc1	i	i	i	89µM	i	i
Cc1ccc(NC(=O)c2ccc(NC(=O)N3CCSc4ncccc43)cc2)cc1Cl	nt	nt	nt	i	?	nt
CCN(Cc1ccccc1)S(=O)(=O)c1cc(C(=O)Nc2cc(Cl)cc(Cl)c2)ccc1F	nt	nt	nt	i	i	nt
Oc1c(C=C2N=c3ccccc3=N2)sc(=S)n1-c1ccccc1	i	i	i	i	i	i
C=CCCC1CN(CCCC)S(=O)(=O)c2c(F)cccc2O1 (stereo unspecified)	?	i	i	89.1µM	i	i
COc1ccc2cc3[n+](cc2c1O)CCc1cc2c(cc1-3)OCO2	89.1µM	?	i	nt	nt	i
O=C(O)c1ccc(-c2ccccc2Cl)o1	i	i	i	141µM!	i	i
CC(=O)OC/C=C(C)/C=C/C=C(C)/C=C/C1=C(C)CCCC1(C)C	nt	nt	nt	40µM!	nt	nt
CC(=O)OCC(NC(=O)C(C)NC(=O)OC(C)(C)C)C1OC(n2cc(F)c(=O)[nH]c2=O)C(OC(C)=O)C1OC(C)=O (stereo unspecified)	nt	nt	nt	i	nt	nt
Cc1ccc(SC/C(O)=C(\C#N)c2nc3ccccc3s2)cc1	i	i	10µM	i	i	i
CCCCCCCCSC1=CC(=O)C(OC)=C(OC)C1=O	?	i	i	nt	i	i
COC1=CC(=O)C(O)=C(CCCCCCC/C=C/CCCCCCCC2=C(O)C(=O)C=C(OC)C2=O)C1=O	?	?	i	45µM	?	i
O=C1C=CC(=O)N1c1cccc(-c2ccccc2)c1	i	?	i	44.7µM	i	i
O=c1c2cc(F)ccc2sn1-c1ccccc1	i	i	i	20µM	i	i

Screening results (PubChem BioAssay)
